Records with an inconclusive call do not appear. Entries that show only a call come without a potency. The source made the active and inactive calls. Calls follow the shape of the dose curve; as a rule, active = well fitted inhibition curve with a large enough effect; inconclusive = small, poorly fitted or top-dose-only effect; inactive = flat fitted curve, though single readings scatter.
assay: CHOP2 Reporter Counterscreen Assay for Inhibitors of Ubiquitin-specific Protease USP2a; conditions: purified enterokinase, fluorogenic substrate, 485/531 nm; series mostly up to 38.3 µM;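 also: activated enterokinase alone at 50 pM in a cell-free format rather than USP2a or CHOP2; nearly all actives have a fitted effect of over 55% in size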
In short: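 Fluorescence (485/531 nm) read 10 min after adding 25nM reporter substrate to 50 pM activated EK preincubated 30 min RT with compound; Tris pH 8.0/CaCl2/CHAPS buffer. Data normalized to buffer-alone inhibition; concentration-response curves fitted.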
Potency is read from the fitted curve at half-maximal effect.

For `CC1=C(C(=O)OC(C)C)C(C)C(C(=O)OC(C)C)=C(C)N1`, which Potency is on record?
The Potency was “inactive”.

Which Potency does the source give for `Cc1ccc(C(=O)COC(=O)CNC(=O)CN2C(=O)c3ccccc3C2=O)cc1` here?
The Potency was “inactive”.

With `CC(C)(C)c1cc(Br)ccc1OCC(=O)Nc1ncn[nH]1` as the compound, how does the Potency read?
The Potency was “inactive”.

For `CC(=O)c1ccc2c(c1)C1C=CCC1C(C(=O)O)N2` (stereo not given), which Potency is on record?
Its Potency is 11.2 µM (active).

Which Potency does the source give for `COc1ccccc1C1NC(c2ccccc2OC)C(C)C(=O)C1C` (stereo not given) here?
The Potency was “inactive”.

With `O=C(Nc1cccc(Cl)c1)Nc1nnc(CC2=CCCCC2)s1` as the compound, how does the Potency read?
Its Potency is “inactive”.

For `O=C(NCc1ccccc1)C1CCC1`, which Potency is on record?
Its Potency is “inactive”.

For `CCN(Cc1ccncc1)C(=O)c1cccs1`, which Potency is on record?
Its Potency is “inactive”.

For `C#CCOCCOCCOCCNc1nc(N2CCN(C(=O)CCCCCCCCCCNC(=O)[C@@H](CCC(=O)O)n3cc(CCCCCN)nn3)CC2)nc(N2CCN(C(=O)CCCCCCCCCCNC(=O)[C@H]([C@@H](C)CC)n3cc(CCCCCN)nn3)CC2)n1`, which Potency is on record?
The Potency was 5.01 µM (active).

With `CCN(CC)CCNc1nc(-c2ccccc2)c2c(c1C#N)CC(C)(C)OC2` as the compound, how does the Potency read?
Its Potency is “inactive”.

Which Potency does the source give for `C#CCOCCOCCOCCNc1nc(N2CCN(C(=O)CCCCCCCCCCNC(=O)[C@H]([C@@H](C)CC)n3cc(CCCCCN)nn3)CC2)nc(N2CCN(C(=O)CCCCCCCCCCNC(=O)[C@H]([C@@H](C)CC)n3cc(CCCCN=C(N)N)nn3)CC2)n1` here?
Its Potency is 2.24 µM (active).

For `O=[N+]([O-])c1cc(-c2ccc(/C=N\n3cnnc3)o2)cc([N+](=O)[O-])c1`, which Potency is on record?
The Potency was 10 µM (active).

Which Potency does the source give for `CC(CN1CCCCC1)OC(=O)c1ccc(Cl)cc1` (stereo not given) here?
Its Potency is “inactive”.

With `Cc1ccc(C(=O)NCc2ccc3c(c2)OCO3)cc1N1CCCC1=O` as the compound, how does the Potency read?
Its Potency is “inactive”.

For `COc1ccc(-c2noc(CSc3nnc(Cc4ccccc4)n3-c3ccc(Cl)cc3)n2)cc1`, which Potency is on record?
The Potency was “inactive”.

Which Potency does the source give for `O=C(CN1C(=O)/C(=C2\SC(=S)N(CCS(=O)(=O)O)C2=O)c2ccccc21)Nc1cccc(Br)c1` here?
The Potency was 12.6 µM (active).

With `O=C(CCN1C(=O)/C(=C\c2ccco2)SC1=S)Nc1ccc(C(=O)O)c(O)c1` as the compound, how does the Potency read?
The Potency was 10 µM (active).

With `Cc1ccc(C(=O)N/C(=C/c2cccs2)C(=O)NCc2ccco2)cc1` as the compound, how does the Potency read?
Its Potency is “inactive”.

For `COc1ccc(NC(=O)CN(Cc2ccccc2)S(C)(=O)=O)cc1`, which Potency is on record?
The Potency was “inactive”.

Which Potency does the source give for `O=C(N/N=C1\CC(c2ccccc2)Oc2ccccc21)c1ccc(O)cc1` (stereo not given) here?
Its Potency is “inactive”.

With `COc1ccc(-c2nc(Cn3c(SCc4ccc(F)cc4)nc4ccncc43)c(C)o2)cc1OC` as the compound, how does the Potency read?
Its Potency is “inactive”.

For `CC(OC(=O)CN(C)S(=O)(=O)c1ccc(Cl)cc1)C(=O)Nc1ccc(N2CCOCC2)cc1` (stereo not given), which Potency is on record?
Its Potency is “inactive”.

With `Cc1ccc(-c2nc(N/N=C/c3ccncc3)c3ccccc3n2)cc1` as the compound, how does the Potency read?
Its Potency is “inactive”.

For `CC1=NC(C(F)(F)F)(C(F)(F)F)C2=C(CC(C)(C)CC2=O)N1Cc1ccco1`, which Potency is on record?
Its Potency is “inactive”.

For `CC1=NN(C(=O)c2csc(C)c2C)C(O)(C(F)(F)F)C1` (stereo not given), which Potency is on record?
Its Potency is “inactive”.

Which Potency does the source give for `O=C(CSc1nc2ccccc2s1)NCCCN1CCOCC1` here?
The Potency was “inactive”.

Which Potency does the source give for `CCOc1ccccc1N1C(=O)CC(Nc2ccc(N3CCOCC3)cc2)C1=O` (stereo not given) here?
The Potency was “inactive”.

For `O=C(NN=Cc1ccc(N2CCOCC2)s1)c1ccc([N+](=O)[O-])cc1`, which Potency is on record?
Its Potency is “inactive”.

With `Cc1ccc(C(=O)N(c2c(C)n(C)n(-c3ccccc3)c2=O)C(C)C)cc1` as the compound, how does the Potency read?
The Potency was “inactive”.

With `O=C1/C(=C/C=C/c2ccco2)SC(=S)N1c1ccc(O)cc1` as the compound, how does the Potency read?
The Potency was 2.82 µM (active).

Which Potency does the source give for `Cc1cc(C(=O)OCC(=O)c2cccc([N+](=O)[O-])c2)c2cccc(C)c2n1` here?
The Potency was “inactive”.

For `COc1ccc(S(=O)(=O)N2CCCC2C(=O)NCc2cccs2)cc1` (stereo not given), which Potency is on record?
Its Potency is “inactive”.

Which Potency does the source give for `Nc1c(C(=O)NC2CC2)sc2nc3c(c(-c4ccco4)c12)CC/C3=C/c1ccco1` here?
Its Potency is 2.24 µM (active).

Which Potency does the source give for `O=C1CC(Nc2ccc(N3CCOCC3)cc2)C(=O)N1c1cccc(C(F)(F)F)c1` (stereo not given) here?
The Potency was “inactive”.

For `CNc1cccccc1=S`, which Potency is on record?
Its Potency is “inactive”.

With `CCOC(=O)Nc1ccc(S(=O)(=O)Nc2cc(C)nc(C)n2)cc1` as the compound, how does the Potency read?
The Potency was “inactive”.

For `Cc1nc(NC(C)C)c2cnn(CCc3ccccc3)c2n1`, which Potency is on record?
Its Potency is “inactive”.

With `C=CCn1c(Br)nc2c1c(=O)n(C)c(=O)n2C` as the compound, how does the Potency read?
Its Potency is “inactive”.

Which Potency does the source give for `COCCn1nnnc1CN(CCc1ccccc1)Cc1cc2ccc(C)cc2[nH]c1=O` here?
Its Potency is “inactive”.

With `O=C(Nc1nnc(SCCC2OCCO2)s1)C1CC(=O)N(c2ccc(F)cc2)C1` (stereo not given) as the compound, how does the Potency read?
Its Potency is 11.2 µM (active).
